Compound activity: PubChem, Johns Hopkins Ion Channel Center
KCNQ2 inh – inhibitors of rat KCNQ2 potassium channel; O88943; CHO-K1 KCNQ2, FluxOR thallium flux, 20 min; active compounds read low; B-score at 10 µM; actives 1.1% (n = 310,000); AID 2156;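 active means fluorescence ratio B-score at most minus 3 library SDs, with starting brightness B-score within 2 library SDs, cut at about -5.5 in these data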
KCNQ2 enhance – KCNQ2 (rat) channel potentiation. AID 2239. actives 0.54% (n = 310,000). O88943. B-score at 10 µM. CHO-K1 KCNQ2, FluxOR thallium flux fluorescence; active compounds read high;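 active means fluorescence ratio B-score at least 3 SD of library B-scores, with initial fluorescence B-score within 3 of them, cut at about 5.3 in these data; same plate scores as AID 2156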;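 further: B-score of peak minus minimum over baseline fluorescence ratio after K+ and Tl+ stimulus; positive B-score means potentiation of KCNQ2 with more thallium influx and brighter signal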
Kir21 conf inh – confirmation of mouse Kir2.1 potassium channel inhibitors | shares compounds with KCNQ2 enhance | Kir2.1-expressing cells, FluxOR thallium flux fluorescence; active compounds read low | Tl flux remaining, % of negative control (active compounds read low), % at 10 µM | actives 41% (n = 2,300);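 active means Primary-screen hit whose thallium flux fell at least 3 control SD below untreated wells in both duplicates, with normal baseline fluorescence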;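 further: 0% = blank wells without stimulus and 100% = stimulated no-compound controls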
Target sequence (P35561 whole entry, looked up): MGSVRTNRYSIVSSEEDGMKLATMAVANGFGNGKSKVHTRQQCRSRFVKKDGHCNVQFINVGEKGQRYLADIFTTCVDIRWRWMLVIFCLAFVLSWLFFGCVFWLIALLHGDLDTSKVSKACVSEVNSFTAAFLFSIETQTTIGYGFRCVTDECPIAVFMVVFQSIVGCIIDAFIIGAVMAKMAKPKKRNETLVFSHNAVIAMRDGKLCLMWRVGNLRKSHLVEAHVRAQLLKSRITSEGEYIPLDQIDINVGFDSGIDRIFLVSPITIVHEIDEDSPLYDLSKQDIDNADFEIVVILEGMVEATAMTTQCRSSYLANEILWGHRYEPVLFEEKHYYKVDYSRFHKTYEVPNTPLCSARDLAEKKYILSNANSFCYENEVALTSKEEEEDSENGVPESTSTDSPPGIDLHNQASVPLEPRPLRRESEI
HEK293 Tl flux – parental HEK293 activity in Kir2.1 inhibitor counter-screen | shares compounds with KCNQ2 enhance | parental HEK293 cells, FluxOR thallium flux fluorescence; 0% = unstimulated blank wells | FluxOR signal as % of negative control (100 = no effect), % at 10 µM | actives 19% (n = 2,300);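 active means dye signal at least 3 control SD above or below untreated wells in both duplicates, raw fluorescence within 3, either direction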;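 further: percent is based on the flux ratio of peak minus minimum fluorescence over baseline F0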
CHO-K1 Tl ctr – counter-screen for KCNQ2 potentiators: effect in parental CHO-K1 cells; AID 2282; shares compounds with KCNQ2 enhance; activity increase over 3SD of controls, % at 10 µM; actives 43% (n = 1,200); FluxOR thallium flux fluorescence; zero = vehicle mean+3SD, 100% = vehicle-minus-blank window;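 active means signal rise of at least 3 SD above the untreated control mean, in both duplicate wells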;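 further: counter screen of KCNQ2 potentiator hits so any rise reflects channel-independent effects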
KCNQ1 pot spec – tests whether KCNQ2 potentiators also act on human KCNQ1 | shares compounds with KCNQ2 enhance | CHO KCNQ1 stable, FluxOR thallium flux fluorescence; beyond 3SD, as % of vehicle-control signal | activation over 3SD threshold, % at 10 µM | actives 28% (n = 1,200) | AID 2283;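 active means fluorescence ratio rise of at least 3 SD of vehicle wells above their mean, in both replicate wells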;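 further: 0% = vehicle mean plus 3 SD and 100% = vehicle minus unstimulated blank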
KCNQ2 pot conf – rat KCNQ2 channel potentiator confirmation; shares compounds with KCNQ2 enhance; CHO-KCNQ2 cells, FluxOR thallium flux fluorescence; potentiation, less the hit threshold, % at 10 µM; actives 68% (n = 1,200);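 active means fluorescence ratio rising 3 SD or more over the vehicle control mean in both replicates, plus primary screen hit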;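 further: peak minus minimum thallium fluorescence divided by baseline after K/Tl stimulus; 0% = vehicle mean plus 3 SD and 100% = vehicle minus unstimulated blank difference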
Kir2-1 sel – tests whether KCNQ2 potentiators also affect mouse Kir2.1. HEK293 Kir2.1, FluxOR thallium flux fluorescence. activity over 3SD threshold, % at 10 µM. AID 2345. shares compounds with KCNQ2 enhance. actives 2% (n = 1,200);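 active means fluorescence ratio rise of at least 3 SD above the vehicle-control mean, seen in both replicates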;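 further: 0% = vehicle mean plus 3 SD and 100% = vehicle minus no-stimulus blank window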
KCNQ2 W236L MoA – potentiates the retigabine-insensitive rat KCNQ2 W236L mutant channel | shares compounds with KCNQ2 enhance | actives 10% (n = 940) | current increase over 3SD of negative controls (%), active compounds read high, % at 25 µM | AID 2558 | CHO KCNQ2-W236L, automated patch clamp current;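 active means current increase at least 3 SD of the untreated controls above them in both duplicate recordings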
* marks the source's active call; other numbers are inactive results. Sampled rows, rich in hits. Any-hit rate of the full collection: about 1.6%.

Cc1ccccc1OCCC(=O)Nc1ccc(N2CCOCC2)cc1N1CCOCC1 was read as KCNQ2 inh inactive and KCNQ2 enhance 1.1.
CC(C)c1ccc(C(=O)N(c2ccccn2)C(C)c2ccco2)cc1 (stereo not given) was read as KCNQ2 inh inactive.
CCN(CC)CCN1C(=O)C2C(C(=O)Nc3cccc(C)c3)C3C=CC2(O3)C1C(=O)NC1CCCC(C)C1C (stereo not given) was read as KCNQ2 inh inactive and KCNQ2 enhance 0.01.
`Cc1ccc(CN(C)C(=O)c2cc(COc3cccc(C(F)(F)F)c3)on2)o1` gave KCNQ2 inh inactive.
Cn1nnnc1SCCNC(=O)C1CCC(=O)N(Cc2ccc(Cl)cc2)C1 (stereo not given) was read as KCNQ2 inh inactive and KCNQ2 enhance 0.5.
Screening O=C(NCCS(=O)(=O)N1CCN(c2ccc(F)cc2)CC1)C12CC3CC(CC(C3)C1)C2 returned KCNQ2 inh inactive.
For O=C(CC1C(=O)NCCN1Cc1cccc(Oc2ccccc2)c1)NCCCn1cccn1 (stereo not given) the results were KCNQ2 inh inactive.
CN(Cc1ccc(F)cc1)C(=O)C(Cc1ccccc1)NC(=O)c1ccccc1 (stereo not given) was read as KCNQ2 inh inactive.
Cc1cccc(NC(=O)CCCCCN2C(=O)[C@@H]3Cc4ccccc4CN3C2=O)c1 was read as KCNQ2 inh inactive.
Screening Cc1cc2c(cc1S(=O)(=O)N(C)c1ccccc1)n(C)c(=O)n2C returned KCNQ2 inh inactive and KCNQ2 enhance 0.79.
Screening COc1ccc(OC)c(NC(=O)c2cccc(NC(=O)c3ccccc3)c2)c1 returned KCNQ2 inh inactive and KCNQ2 enhance 0.67.
Screening COc1ccc(N2CCN(S(=O)(=O)CCNC(=O)c3ccc(Br)o3)CC2)cc1 returned KCNQ2 inh inactive and KCNQ2 enhance 1.1.
For COC(=O)c1c(NS(=O)(=O)Cc2ccccc2)sc2c1CCCC2 the results were KCNQ2 inh inactive, KCNQ2 enhance 13*, Kir21 conf inh inactive, HEK293 Tl flux 236%*, CHO-K1 Tl ctr 110*, KCNQ1 pot spec -4, KCNQ2 pot conf 45*, Kir2-1 sel -39 and KCNQ2 W236L MoA inactive.
`COc1ccc(C[C@H]2CN3C(=NC[C@H]3Cc3ccccc3)N2CCNC(=O)CCC2CCCCC2)cc1` gave KCNQ2 inh inactive, Kir21 conf inh 47%* and HEK293 Tl flux inactive.
Screening CCCNC(=O)c1nnsc1S(=O)c1ccc(Cl)cc1 (stereo not given) returned KCNQ2 inh -6.8*, KCNQ2 enhance -6.8, Kir21 conf inh 74%* and HEK293 Tl flux inactive.
Screening CCN(CC)C(=O)c1ccc(S(=O)(=O)c2ccccc2)cc1 returned KCNQ2 inh inactive and KCNQ2 enhance 0.17.
For Oc1c(Br)cc(Br)cc1C=Nc1cccnc1 the results were KCNQ2 inh inactive, KCNQ2 enhance 8.4*, Kir21 conf inh inactive, HEK293 Tl flux inactive, CHO-K1 Tl ctr -10, KCNQ1 pot spec -14, KCNQ2 pot conf 17*, Kir2-1 sel -39 and KCNQ2 W236L MoA inactive.
Screening Cc1cc(C)c(C)c(OCCCCN(C)Cc2ccccc2)c1 returned KCNQ2 inh inactive, Kir21 conf inh 26%* and HEK293 Tl flux inactive.
O=C(CSc1ccccc1)N/N=C/c1ccccc1O was read as KCNQ2 inh inactive, KCNQ2 enhance 6*, Kir21 conf inh inactive, HEK293 Tl flux inactive, CHO-K1 Tl ctr -11, KCNQ1 pot spec -14, KCNQ2 pot conf 25*, Kir2-1 sel -30 and KCNQ2 W236L MoA inactive.
